The source of these data is PubChem BioAssay (NCI).

“And” between values parts separate entries of the source, which are not always exact repeats. Equal values may be shown once. Compounds without any hit were thinned out: in the full panel of roughly 83,000, 20% have a hit.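 Cell lines were cultured in 96-well plates, exposed to a single compound concentration, and assessed for percent growth 48 hours later.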 Unmarked numbers belong to inactive results. The source made the active and inactive calls. How the source made its calls: active means growth percent below 10; inactive means the rest.

Assay in all cases: NCI-60 one-dose screen, 48 h (100 = growth as untreated, 0 = no growth, -100 = all killed)
Assay [1] has as its system HT29 colon.
For assay [2], the system named is SNB-75 CNS.
The test system of assay [3] is SNB-19 CNS.
The test system of assay [4] is U251 CNS.
In assay [5] the test system is PC-3 prostate.
Assay [6] concerns SK-MEL-5 melanoma.
For assay [7], the system named is UACC-62 melanoma. To be noted: 10 µM unless noted.
Assay [8] relates to LOX IMVI melanoma.
The test system of assay [9] is SK-MEL-28 melanoma. The settings on record: 10 µM unless noted.
Assay [10] deals with HCT-15 colon. The settings on record: 10 µM unless noted.

Take `O=C1C(=O)c2ccccc2C(O)=C1CC=C(Cl)Cl`: the growth in assay [1] (10 µM unless noted) was 31.4% and 34.8%; in [2] (10 µM unless noted), 54.3% and 57.4%; in [3] (10 µM unless noted), 52.9% and 61.9%; in assay [4] (10 µM unless noted), 42.5% and 42.8%; in assay [5] (10 µM unless noted) it was 35.3% and 40.9%; in assay [6] (10 µM unless noted), 48.4% and 48.1%. Also, the growth is 55.7% and 60% in assay [7]; 16.7% and 27.4% in assay [8] (10 µM unless noted); 70.1% in [9].

`CCOP(=O)(OCC)/C(C#N)=C/c1c(C)[nH]c2ccccc12`: the growth is 106% in assay [1] (10 µM unless noted); 49.8% in assay [2] (10 µM unless noted); 94.6% in assay [3] (10 µM unless noted); 88.9% in [4] (10 µM unless noted); 83.3% in assay [5] (10 µM unless noted); 91.3% in assay [6] (10 µM unless noted). The growth in [7] is 82.3%; in [8] (10 µM unless noted), 89.7%; in assay [9], 113%.

For `COc1ccc(CCN=Cc2ccc(Cl)cc2)cc1OC`, the growth was 107% in assay [1] (10 µM unless noted); 127% in [2] (10 µM unless noted); 101% in [3] (10 µM unless noted); 105% in assay [4] (10 µM unless noted); 116% in assay [5] (10 µM unless noted); 107% in [6] (10 µM unless noted). Besides, the results for the growth in assay [7], in assay [8] (10 µM unless noted) and in assay [9] were 107%, 95.8% and 121%, respectively.

As to `COc1ccc(C(=O)C(O)c2ccc(OC)cc2)cc1` (centres undefined), the growth in [10] was 110% and 107%; in assay [1] (10 µM unless noted) it was 106% and 111%; in [2] (10 µM unless noted), 98% and 94.1%; in assay [3] (10 µM unless noted), 109% and 111%; in assay [4] (10 µM unless noted), 105% and 95.7%; in assay [6] (10 µM unless noted), 105%. For the same molecule, the growth is 96.4% and 98.4% in assay [8] (10 µM unless noted); 114% and 109% in assay [9].

Take `CCOC(=O)C1=CC(=O)CC(C)(C)O1`: the growth in assay [1] (10 µM unless noted) was 92.6% and 101%; in assay [2] (10 µM unless noted), 116%; in assay [3] (10 µM unless noted) it was 104% and 109%; in [4] (10 µM unless noted), 104% and 99.9%; in assay [5] (10 µM unless noted) it was 88.7% and 105%; in assay [6] (10 µM unless noted), 112%. The growth in assay [8] (10 µM unless noted) is 103% and 107%; in [9], 119% and 120%.

Regarding `CCN(CC)C(CC(=O)c1ccccc1)C(=O)c1ccccc1` (centres undefined), the growth is 95.1% in assay [1] (10 µM unless noted); 114% in [2] (10 µM unless noted); 98.4% in assay [3] (10 µM unless noted); 93.7% in assay [4] (10 µM unless noted); 101% in assay [5] (10 µM unless noted); 94.5% in [6] (10 µM unless noted). Also, the growth in assay [7] is 99.7%; in [8] (10 µM unless noted) it was 88.6%; in assay [9], 118%.

In the case of `CCOC(=N)c1ccc(C(=N)OCC)cc1`, the growth in assay [1] (10 µM unless noted) is 101%; in assay [2] (10 µM unless noted) it was 103%; in assay [3] (10 µM unless noted), 91.4%; in assay [4] (10 µM unless noted) it was 102%; in assay [5] (10 µM unless noted), 103%; in [6] (10 µM unless noted) it was 95.7%. The growth is 96.8% in assay [7], 98.1% in assay [8] (10 µM unless noted) and 101% in [9].

Consider `CC(=O)Nc1ccc2oc(=O)ccc2c1`, for which the growth is 106% in [1] (10 µM unless noted); 89% in assay [2] (10 µM unless noted); 102% in assay [3] (10 µM unless noted); 108% in assay [4] (10 µM unless noted); 97.8% in assay [6] (10 µM unless noted); 93.9% in [7]. Besides, the growth in assay [8] (10 µM unless noted) is 99.7%.

`CC(=O)c1cc2ccccc2o1`: the growth in assay [1] (10 µM unless noted) was 95.4%; in assay [2] (10 µM unless noted), 101%; in assay [3] (10 µM unless noted) it was 108%; in assay [4] (10 µM unless noted), 109%; in [5] (10 µM unless noted), 99.9%; in assay [6] (10 µM unless noted), 101%. In addition, the growth in assay [7] is 102%; in assay [8] (10 µM unless noted), 95.3%; in assay [9], 96.6%.

In the case of `CCOC(C)=N`, the growth in [1] (10 µM unless noted) was 102%; in [2] (10 µM unless noted), 93.2%; in assay [3] (10 µM unless noted) it was 104%; in [4] (10 µM unless noted), 104%; in assay [5] (10 µM unless noted) it was 99.3%; in assay [6] (10 µM unless noted) it was 109%. Also, the growth was 102% in [7], 100% in assay [8] (10 µM unless noted) and 112% in assay [9].

Consider `CC(=O)/C(N=Nc1ccc(S(=O)(=O)c2ccc(N=N/C(C(C)=O)=C(/C)O)cc2)cc1)=C(\C)O`, for which the growth is 102% in assay [1] (10 µM unless noted); 97.7% in assay [2] (10 µM unless noted); 114% in assay [3] (10 µM unless noted); 101% in [4] (10 µM unless noted); 92.1% in assay [5] (10 µM unless noted); 108% in assay [6] (10 µM unless noted). The growth in [7] is 114%; in assay [8] (10 µM unless noted) it was 99.1%; in [9] it was 113%.

As to `CC(C)(C)C1=CC(=O)C(C(C)(C)C)=CC1=O`, the growth was 109% and 99.8% in assay [1] (10 µM unless noted); 104% and 96.6% in assay [2] (10 µM unless noted); 86.2% and 101% in assay [3] (10 µM unless noted); 96.2% and 94.2% in assay [4] (10 µM unless noted); 90.8% and 101% in [5] (10 µM unless noted); 93.5% and 108% in assay [6] (10 µM unless noted). Also, the growth in [7] is 87.1% and 99.6%; in [8] (10 µM unless noted) it was 91.6% and 99.5%; in assay [9], 114% and 109%.

Turning to `O=[N+]([O-])c1ccc(NC2CCCCC2)nc1`, the growth was 106% and 104% in [1] (10 µM unless noted); 102% and 96.9% in [2] (10 µM unless noted); 103% and 108% in [3] (10 µM unless noted); 107% and 101% in assay [4] (10 µM unless noted); 105% and 98% in assay [5] (10 µM unless noted); 112% and 106% in [6] (10 µM unless noted). Moreover, the growth in assay [7] was 104% and 92.2%; in assay [8] (10 µM unless noted), 94%; in assay [9] it was 128% and 111%.

For the molecule `Nc1[nH][nH]c(=O)c1N=Nc1ccccc1`, the growth in assay [1] (10 µM unless noted) was 107% and 88.8%; in [2] (10 µM unless noted), 79.3% and 111%; in assay [3] (10 µM unless noted), 99.5% and 112%; in assay [4] (10 µM unless noted) it was 109% and 105%; in assay [5] (10 µM unless noted), 99% and 101%; in [6] (10 µM unless noted) it was 104% and 99.5%. Moreover, the growth is 96.3% and 109% in [7]; 105% and 100% in assay [8] (10 µM unless noted); 111% and 118% in assay [9].

As to `S=c1nc[nH]c2nc[nH]c12`, the growth in [1] (10 µM) was 41.7%; in assay [1] (50 µM) it was 14.3%; in [2] (10 µM), 55.9%; in assay [2] (50 µM) it was 43.7%; in assay [3] (10 µM), 96.3%; in assay [3] (50 µM) it was 91.6%. Moreover, the growth in assay [4] (10 µM) is 51.5%; in assay [4] (50 µM) it was 36.8%; in assay [5] (10 µM), 53.5%; in [5] (50 µM) it was 43.2%; in assay [6] (10 µM), 61.8%; in assay [6] (50 µM) it was 12.8%. Further, the growth was 9.56% (active) in [8] (10 µM) and 6.96% (active) in [8] (50 µM).

For `Nc1c(Cl)cc2c(c1Br)C(=O)c1ccccc1C2=O`, the growth was 100% in assay [1] (10 µM unless noted); 94.2% in assay [2] (10 µM unless noted); 88.8% in assay [3] (10 µM unless noted); 95.8% in [4] (10 µM unless noted); 97.7% in assay [5] (10 µM unless noted); 89.4% in [6] (10 µM unless noted). For the same molecule, the results for the growth in [7], in assay [8] (10 µM unless noted) and in [9] were 77%, 94.2% and 113%, respectively.

With `COC(=O)C(Cc1cn(C(C)=O)c2ccccc12)P(=O)(OC)OC` (centres undefined), the growth was 108% in [1] (10 µM unless noted); 89.5% in assay [2] (10 µM unless noted); 104% in assay [3] (10 µM unless noted); 101% in assay [4] (10 µM unless noted); 88.6% in assay [5] (10 µM unless noted); 96.8% in assay [6] (10 µM unless noted). The growth in assay [7] is 93.1%; in assay [8] (10 µM unless noted) it was 92.7%.

In the case of `O=C(N=C1C(=O)C2(CCCCC2)C2(N=C(c3ccccc3)OC2=O)C12CCCCC2)c1ccccc1` (centres undefined), the growth in assay [1] (10 µM unless noted) was 51.5%; in assay [2] (10 µM unless noted), 85.2%; in [3] (10 µM unless noted) it was 71.5%; in assay [4] (10 µM unless noted), 59.6%; in assay [5] (10 µM unless noted), 42.8%; in assay [6] (10 µM unless noted), 64.6%. In addition, the growth in assay [7] is 58.6%; in assay [8] (10 µM unless noted) it was 71.5%; in assay [9], 84.5%.

Regarding `NNc1ncnc2cccc(Cl)c12`, the growth was 95% in assay [1] (10 µM unless noted); 101% in [2] (10 µM unless noted); 103% in [3] (10 µM unless noted); 95.4% in [4] (10 µM unless noted); 93.3% in [5] (10 µM unless noted); 91% in assay [6] (10 µM unless noted). The figures for the growth in [7], in assay [8] (10 µM unless noted) and in assay [9] were 92%, 94.6% and 103%, respectively.

Turning to `OC(CC(c1ccccc1)c1cccc2ccccc12)(c1ccccc1)c1ccccc1` (centres undefined), the growth is 68.2% and 52.6% in [1] (10 µM unless noted); 103% and 74.6% in [2] (10 µM unless noted); 95.5% and 94.7% in assay [3] (10 µM unless noted); 90.4% and 87.7% in assay [4] (10 µM unless noted); 60.6% and 56.4% in assay [5] (10 µM unless noted); 88.3% and 95.5% in [6] (10 µM unless noted). Also, the growth in [7] was 76.7% and 79.4%; in [8] (10 µM unless noted) it was 80.5% and 74.8%.
